The results in this text go back to PubChem BioAssay AID2116 (The Scripps Research Institute Molecular Screening Center, 2009).

Unmarked numbers belong to inactive results. Calls of active or inactive are those of the source. No rule for the calls is given here.

The target of this test is Mucolipin-2 (Homo sapiens) (UniProt Q8IZK6). The test can be described thus: TRPML3 and TRPML2 channel agonists, cell-based, patch clamp, Fura-2 profiling panel (AID 2116). The settings on record: HEK293 cells, TRPML2 Fura-2 Imaging; at 10 µM; stronger effect = higher value. In general terms: Patch clamp records ionic current or voltage across a cell membrane.
For the molecule `O=S(=O)(Nc1ccccc1N1CCOCC1)c1ccc(Cl)s1`, the activation was 7.14%.

As for `O=S(=O)(NC1CCCCC1N1CCOCC1)c1ccc(Cl)cc1` (stereo not given), the activation was 54.5% (active).

With `O=S(=O)(Nc1ccccc1N1CCCCC1)c1ccc(Cl)s1`, the activation is below 1%.

In the case of `Cc1ccc(N2CCN(S(=O)(=O)N3CCCCC3)CC2)c(C)c1`, the activation is 23.5% (active).

Turning to `Cc1ccc(S(=O)(=O)Nc2ccccc2-c2ccccc2)cc1`, the activation is below 1%.
